Results as given in PubChem BioAssay.
The list shows a part of the results. Active and inactive are the calls of the source.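 Rule for the calls, unless noted: active = mean inhibition above about 50% in the one-dose retest (limit read from the data); inactive = the rest.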

Tests used:
[1] = biological target: Sentrin-specific protease 8 (Homo sapiens) (UniProt Q96LD8); experiment: SENP8 protease inhibitors, retest, confirmation, biochemical, luminescence, single concentration (AID 488912;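 active = mean inhibition across replicates above about 50%, limit read from the data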); conditions: Recombinant SENP8, Z-RLRGG-aminoluciferin luminescence, 60 min; at 12.5 µM; stronger effect = higher value
[2] = biological target: Sentrin-specific protease 6 (Homo sapiens) (UniProt Q9GZR1); experiment: SENP6 protease inhibitors, confirmation, biochemical, luminescence, single concentration (AID 488915); conditions: recombinant SENP6, Z-RLRGG-aminoluciferin luminescence; at 12.5 µM; stronger effect = higher value
[3] = biological target: Sentrin-specific protease 7 (Homo sapiens) (UniProt Q9BQF6); experiment: SENP7 protease inhibitors, retest, confirmation, biochemical, luminescence, single concentration (AID 488917); conditions: recombinant SENP7, Z-RLRGG-aminoluciferin luminescence, 40 min; at 12.5 µM; stronger effect = higher value
[4] = biological target: Caspase-3 (Homo sapiens) (UniProt P42574); experiment: caspase-3 protease inhibitors, confirmation, selectivity assay for SENP inhibitor project, biochemical, single concentration (AID 488918;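 active = mean inhibition above about 50%, limit read from the data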;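 note: plate controls were enzyme with DMSO for no effect and wells without caspase-3 for full effect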); conditions: purified caspase-3, Z-DEVD-aminoluciferin luminescence, 60 min; at 12.5 µM; stronger effect = higher value
[5] = luciferase luminescence interference by compounds, confirmation, artefact control for SENP inhibitor project, biochemical, single concentration, SENP8 reaction pre-completed (AID 488919;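 active = mean inhibition above about 50% when retested at one dose, limit read from the data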;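 note: plate controls were DMSO wells with completed reaction for no effect and substrate without enzyme for full effect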); conditions: Pre-incubated SENP8/Z-RLRGG-aminoluciferin, at 12.5 µM, stronger effect = higher value
[6] = biological target: Tumor necrosis factor receptor superfamily member 10B (Homo sapiens) (UniProt O14763); experiment: caspase-8 TRAIL sensitization, hit retest, confirmation, cell-based, NB7+caspase-8, with/without TRAIL, luminescence panel (AID 651596; in the data active = activity above about 50%); conditions: NB7 neuroblastoma + caspase-8, TRAIL sensitization, luminescence viability, with TRAIL, mean of runs, at 10 µM, stronger effect = higher value
[7] = as above; conditions: NB7 neuroblastoma + caspase-8, without TRAIL, luminescence viability, without TRAIL, mean of runs, at 10 µM
[8] = Peg3 promoter reporter inhibitors, retest, confirmation, cell-based, HeLa, luciferase reporter, single concentration (AID 602417;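 active = at 20 µM dose, 40% or more inhibition averaged across four replicates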); conditions: HeLa PEG-Prom luciferase reporter, luminescence, overnight; at 20 µM; stronger effect = higher value
[9] = biological target: Protein Mdm4 (Homo sapiens) + E3 ubiquitin-protein ligase Mdm2 (Homo sapiens) (UniProt O15151+Q00987); experiment: retested Mdm2-MdmX interaction blockers, confirmation, cell-based, luminescence, single concentration, set 2 (AID 504601;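 active = mean inhibition of the luminescence signal across two replicates at or above 26 percent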); conditions: SaOS-2 split-luciferase Mdm2/MdmX complementation, at 8 µM, stronger effect = higher value
[10] = Apaf-1 inhibitors, single-dose retest, confirmation, biochemical, fluorescence, DEVD-Rh110, 20 µM (AID 504614;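 active = mean inhibition of at least 40% at 20 µM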;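 note: plate controls were DMSO wells for no effect and DEVD-CHO caspase inhibitor control wells for full effect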); conditions: reconstituted apoptosome, caspase-3 DEVD-Rh110 fluorescence; at 20 µM; stronger effect = higher value
[11] = Rh110 fluorescence interference by putative Apaf-1 inhibitors, confirmation, artefact control for Apaf-1 inhibitor project, biochemical, 20 µM (AID 504615;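 active = signal rise of 40% or more at 20 µM, treated as a fluorescence artifact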); conditions: quenched caspase reaction, at 20 µM, stronger effect = higher value
[12] = fluorescence interference of Apaf-1 inhibitor hits, dose response, artefact control for Apaf-1 inhibitor project (AID 588538; call rule not given here); conditions: fluorescence interference counterscreen, Apaf-1 assay format

Caspase-3 (Homo sapiens), sequence (P42574 28-227 limits assumed): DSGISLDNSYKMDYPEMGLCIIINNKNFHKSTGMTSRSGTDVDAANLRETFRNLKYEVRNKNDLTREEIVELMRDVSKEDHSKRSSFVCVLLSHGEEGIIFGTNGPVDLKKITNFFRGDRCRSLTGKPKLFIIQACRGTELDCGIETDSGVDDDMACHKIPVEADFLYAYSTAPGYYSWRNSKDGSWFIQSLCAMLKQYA
Sentrin-specific protease 6 (Homo sapiens), sequence (Q9GZR1 628-1112 limits assumed): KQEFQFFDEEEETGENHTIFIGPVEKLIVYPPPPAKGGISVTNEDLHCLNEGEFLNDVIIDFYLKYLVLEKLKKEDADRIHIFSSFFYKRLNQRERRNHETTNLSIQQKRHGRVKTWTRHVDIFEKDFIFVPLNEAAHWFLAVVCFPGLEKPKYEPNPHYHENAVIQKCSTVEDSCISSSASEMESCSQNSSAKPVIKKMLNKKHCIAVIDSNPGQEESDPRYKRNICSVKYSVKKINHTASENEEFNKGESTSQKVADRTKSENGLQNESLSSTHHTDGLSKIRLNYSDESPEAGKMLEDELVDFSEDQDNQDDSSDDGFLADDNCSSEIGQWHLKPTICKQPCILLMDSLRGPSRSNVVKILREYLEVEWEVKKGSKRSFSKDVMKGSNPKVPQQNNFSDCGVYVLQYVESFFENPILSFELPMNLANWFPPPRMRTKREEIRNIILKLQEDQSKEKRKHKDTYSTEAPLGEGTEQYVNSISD
Sentrin-specific protease 8 (Homo sapiens), sequence (Q96LD8 whole entry, looked up): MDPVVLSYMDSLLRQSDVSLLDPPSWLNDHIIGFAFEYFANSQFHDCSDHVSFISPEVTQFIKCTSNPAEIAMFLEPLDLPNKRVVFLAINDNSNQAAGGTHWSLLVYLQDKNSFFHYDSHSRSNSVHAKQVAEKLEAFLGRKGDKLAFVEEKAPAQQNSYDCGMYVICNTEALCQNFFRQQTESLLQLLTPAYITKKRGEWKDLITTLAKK
Sentrin-specific protease 7 (Homo sapiens), sequence (Q9BQF6 706-1050 limits assumed): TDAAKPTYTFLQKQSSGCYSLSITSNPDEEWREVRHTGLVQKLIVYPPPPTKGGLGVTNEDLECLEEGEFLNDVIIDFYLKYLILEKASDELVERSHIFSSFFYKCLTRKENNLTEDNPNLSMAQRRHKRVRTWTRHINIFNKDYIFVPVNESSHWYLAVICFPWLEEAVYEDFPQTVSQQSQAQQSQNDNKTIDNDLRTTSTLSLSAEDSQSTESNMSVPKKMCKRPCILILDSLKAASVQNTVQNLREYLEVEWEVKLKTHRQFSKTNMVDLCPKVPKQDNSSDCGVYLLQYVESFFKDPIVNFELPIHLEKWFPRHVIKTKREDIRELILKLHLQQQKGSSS
Tumor necrosis factor receptor superfamily member 10B (Homo sapiens), sequence (O14763 whole entry, looked up): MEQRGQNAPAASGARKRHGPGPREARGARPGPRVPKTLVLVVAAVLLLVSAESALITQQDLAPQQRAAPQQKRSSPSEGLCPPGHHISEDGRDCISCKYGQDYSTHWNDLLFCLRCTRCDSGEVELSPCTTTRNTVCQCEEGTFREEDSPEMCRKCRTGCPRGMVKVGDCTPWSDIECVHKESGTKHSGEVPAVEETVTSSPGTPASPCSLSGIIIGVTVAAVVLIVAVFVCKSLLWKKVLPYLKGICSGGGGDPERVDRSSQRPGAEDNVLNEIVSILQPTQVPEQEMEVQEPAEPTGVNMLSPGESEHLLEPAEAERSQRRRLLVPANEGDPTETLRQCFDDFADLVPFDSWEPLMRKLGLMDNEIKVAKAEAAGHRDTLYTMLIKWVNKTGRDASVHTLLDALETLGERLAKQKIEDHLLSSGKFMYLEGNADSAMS
Protein Mdm4 (Homo sapiens) + E3 ubiquitin-protein ligase Mdm2 (Homo sapiens), sequence (O15151 whole entry, looked up): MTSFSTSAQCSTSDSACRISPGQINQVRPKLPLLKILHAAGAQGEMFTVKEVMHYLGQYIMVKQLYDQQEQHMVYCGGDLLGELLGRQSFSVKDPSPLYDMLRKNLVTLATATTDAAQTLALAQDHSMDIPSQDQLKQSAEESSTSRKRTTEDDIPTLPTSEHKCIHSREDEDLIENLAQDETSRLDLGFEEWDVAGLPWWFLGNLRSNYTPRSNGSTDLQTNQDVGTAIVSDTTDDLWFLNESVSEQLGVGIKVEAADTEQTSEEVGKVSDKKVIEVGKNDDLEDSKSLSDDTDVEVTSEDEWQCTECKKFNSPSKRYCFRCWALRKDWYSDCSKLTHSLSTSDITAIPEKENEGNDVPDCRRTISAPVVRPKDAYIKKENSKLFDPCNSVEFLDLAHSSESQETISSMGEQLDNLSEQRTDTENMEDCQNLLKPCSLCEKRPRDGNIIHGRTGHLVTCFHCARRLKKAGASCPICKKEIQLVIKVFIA
Protein Mdm4 (Homo sapiens) + E3 ubiquitin-protein ligase Mdm2 (Homo sapiens), sequence (Q00987 whole entry, looked up): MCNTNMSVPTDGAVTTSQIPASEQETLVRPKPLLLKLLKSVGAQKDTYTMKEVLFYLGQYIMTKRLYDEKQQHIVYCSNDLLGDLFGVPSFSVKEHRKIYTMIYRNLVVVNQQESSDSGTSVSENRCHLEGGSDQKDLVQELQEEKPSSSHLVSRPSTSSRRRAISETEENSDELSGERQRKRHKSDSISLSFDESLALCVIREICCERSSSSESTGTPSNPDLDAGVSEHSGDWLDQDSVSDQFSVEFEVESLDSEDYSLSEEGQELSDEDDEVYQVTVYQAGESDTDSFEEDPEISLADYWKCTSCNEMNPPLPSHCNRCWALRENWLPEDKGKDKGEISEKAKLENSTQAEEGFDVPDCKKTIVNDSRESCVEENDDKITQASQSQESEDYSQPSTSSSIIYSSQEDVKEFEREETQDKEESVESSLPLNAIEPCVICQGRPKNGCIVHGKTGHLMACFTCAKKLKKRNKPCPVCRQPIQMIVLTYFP

SMILES | inhibition [1] | inhibition [2] | inhibition [3] | inhibition [4] | inhibition [5] | activity [6] [%] | activity [7] [%] | inhibition [8] | inhibition [9] | inhibition [10] | activation (fluorescence interference) [11] | IC50 [12]
CC(=O)Nc1cccc(C(=O)OCC(=O)c2ccc3c(c2)OCO3)c1 | 84.2% (active) | 83.1% (active) | 51.3% (active) | 85.2% (active) | 80.8% (active) | 70.3 | 60.6 |  |  |  |  | 
c1c2c(cc3sc(N4CCCCC4)nc13)OCCO2 | 97% (active) | 98.6% (active) | 103% (active) | 97.5% (active) | 52.1% (active) |  |  | 37.5% (inactive) |  |  |  | 
O=C(Nc1ccn(Cc2ccccc2)n1)c1n[nH]c([N+](=O)[O-])c1Cl | 96.4% (active) | 97.3% (active) | 102% (active) | 96.2% (active) | 96.7% (active) | 64.8 | 63 |  |  |  |  | 
COc1cccc(C(=O)Nc2ccc(N3CCCC3)cc2)c1 | 95% (active) | 99.7% (active) | 104% (active) | 99.5% (active) | 86.3% (active) | 46.8 | 54 |  |  |  |  | 
CC[C@]1(C(=O)OC)[C@H]2C(=O)N(Cc3ccccc3)C(=O)[C@H]2[C@H]2CN=C(SCc3ccc(C#N)cc3)N21 |  |  |  |  |  |  |  |  | 102% (active) |  |  | 
CC(=O)N(C1=C(Cl)C(=O)c2ccccc2C1=O)c1ccc(C(=O)O)cc1 | 81.7% (active) | 91% (active) | 55.3% (active) | 6.3% (inactive) | 4% (inactive) |  |  |  |  | 95% (active) | 9.87% (inactive) | > 100 µM (inactive)
Cc1oc2c(c1C(=O)N1CCOCC1)C(=O)c1ccccc1C2=O | 27.7% (inactive) | 61% (active) | 6% (inactive) | 87.5% (active) | -2.3% (inactive) |  |  |  |  | 52.9% (active) | 8.76% (inactive) | > 100 µM (inactive)
